# Source: publication PMC4336329 (PLoS ONE, 2015)
# Among all 310,000 compounds or so, about 14,000 (4.5%) showed an effect of 50% or more. The effect is printed as a negative number. The full list was thinned out, with strong results kept by preference.
# Biological target: human ether-à-go-go-related gene (hERG) potassium channel (human, UniProt Q12809)
# Test: primary screen, population patch clamp on CHO cells stably expressing hERG; higher = less effect of the substance
# 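Further: peak tail current of the secondary pulse compared with the same well before compound.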
# Chain of human ether-à-go-go-related gene (hERG) potassium channel (Q12809 whole entry, looked up): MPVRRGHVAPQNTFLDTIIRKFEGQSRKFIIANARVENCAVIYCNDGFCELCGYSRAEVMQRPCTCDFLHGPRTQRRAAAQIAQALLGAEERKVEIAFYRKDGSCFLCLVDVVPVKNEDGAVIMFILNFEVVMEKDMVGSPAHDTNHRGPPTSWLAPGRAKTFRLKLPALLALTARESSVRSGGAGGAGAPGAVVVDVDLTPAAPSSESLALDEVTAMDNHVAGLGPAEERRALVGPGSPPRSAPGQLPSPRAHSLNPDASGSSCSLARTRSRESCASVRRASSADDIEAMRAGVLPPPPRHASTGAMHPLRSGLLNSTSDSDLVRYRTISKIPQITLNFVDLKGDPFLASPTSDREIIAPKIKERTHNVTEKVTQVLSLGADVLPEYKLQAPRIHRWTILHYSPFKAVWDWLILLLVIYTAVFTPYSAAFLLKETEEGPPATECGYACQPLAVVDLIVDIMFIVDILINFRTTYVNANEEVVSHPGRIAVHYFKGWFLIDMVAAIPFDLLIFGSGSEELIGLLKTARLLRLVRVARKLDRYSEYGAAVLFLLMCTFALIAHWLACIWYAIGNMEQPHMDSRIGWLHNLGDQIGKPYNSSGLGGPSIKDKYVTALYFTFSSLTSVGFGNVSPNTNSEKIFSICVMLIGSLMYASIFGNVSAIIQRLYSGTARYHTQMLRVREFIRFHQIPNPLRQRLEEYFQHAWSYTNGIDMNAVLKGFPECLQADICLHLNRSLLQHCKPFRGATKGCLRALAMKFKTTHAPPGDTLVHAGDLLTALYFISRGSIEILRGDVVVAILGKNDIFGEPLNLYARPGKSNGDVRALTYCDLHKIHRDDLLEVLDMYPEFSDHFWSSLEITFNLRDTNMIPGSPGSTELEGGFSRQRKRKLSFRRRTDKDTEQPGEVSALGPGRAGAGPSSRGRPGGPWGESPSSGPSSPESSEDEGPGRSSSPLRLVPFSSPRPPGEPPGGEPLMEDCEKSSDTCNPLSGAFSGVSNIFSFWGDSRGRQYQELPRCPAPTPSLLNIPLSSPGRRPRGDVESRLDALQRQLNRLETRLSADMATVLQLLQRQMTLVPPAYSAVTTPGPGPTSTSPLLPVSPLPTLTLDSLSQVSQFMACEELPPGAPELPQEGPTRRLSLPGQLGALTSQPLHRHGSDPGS
row,Compound,"hERG current change (%, negative = inhibition) at 10uM [%]"
1,COc1ccc(-c2noc(CCC(=O)N3CCN(Cc4ccccc4)CC3)n2)cc1,-32.8
2,COC(=O)CNC(=O)C1CCN(S(=O)(=O)c2cnc[nH]2)CC1,-1.84
3,O=S(=O)(Nc1nc(-c2ccccc2)cs1)c1cc(Cl)ccc1Cl,18.3
4,O=C1C=C(O)C(n2cncn2)C(c2ccc3c(c2)OCO3)C1 (centres unmarked),17.1
5,CCOc1ccc(NC(=O)N2CCC(C(=O)c3ccc(F)cc3)CC2)cc1,-20.8
6,O=C(O)c1nn(-c2cccc(C(F)(F)F)c2)ccc1=O,21.5
7,CCN(CC(=O)NCc1ccc(F)cc1)C(=O)c1ccc(C)o1,6.13
8,O=C(C1CCCN(S(=O)(=O)c2cccc3nonc23)C1)N1CCC(Cc2ccccc2)CC1 (centres unmarked),-30.9
9,COc1ccc(-n2c(SCC#N)nnc2-c2cccnc2)cc1,-34
10,CCOC(=O)c1sc(NC(=O)CCN2CCC(C)CC2)c(C(=O)OCC)c1C,9
11,O=C(NCc1ccc(F)cc1)C(=O)NCC1OCCN1C(=O)c1cccs1 (centres unmarked),-4.15
12,O=C(NCc1ccco1)c1ccc(Cn2cc([N+](=O)[O-])cn2)o1,-10.3
13,O=C(CCNC(=O)c1ccc([N+](=O)[O-])cc1)Nc1cccc(S(=O)(=O)N2CCCCC2)c1,-55.2
14,CCn1c(CNC(=O)COc2ccc(C(C)C)cc2)nnc1SCC(=O)Nc1ccccc1F,-60.1
15,O=C(O)CCC(=O)N1CCc2cc(S(=O)(=O)NC3CCCc4ccccc43)ccc21 (centres unmarked),-5.02
16,CC(C)CNS(=O)(=O)c1ccc(CCC(=O)N2CCN(Cc3ccccc3)CC2)cc1,-35.2
17,CCNc1c2c(nc3ccccc13)CC(C)(C)CC2=O.O=C(O)C(=O)O,-69.9
18,CCCCCn1c(NC(=O)c2ccco2)c(C(=O)OCC)c2nc3ccccc3nc21,-80.4
19,O=S(=O)(c1cccc(S(=O)(=O)N2CCC(n3nnc4ccccc43)CC2)c1)N1CCCCC1,-55.7
20,COc1ccc(C2/C=C\CN(C(=O)C3CCCCC3)CC(=O)N2Cc2ccc(F)cc2)cc1 (centres unmarked),-10.1
21,Nc1nnc(SCC(=O)Nc2ccc(F)c(Cl)c2)n1-c1ccccc1,-70.7
22,CC(=O)Nc1cccc(C(=O)OC(C)C(=O)N2CCc3ccccc32)c1 (centres unmarked),-33.2

row,Compound,"hERG current change (%, negative = inhibition) at 10uM [%]"
1,CC1CCN(CCc2nc3cc(NC(=O)COc4ccccc4)ccc3n2C)CC1,-68.4
2,CC(Nc1nc(N2CCNCC2)nc2ccccc12)c1ccccc1 (centres unmarked),-66.2
3,O=C(CCCN1C(=O)C(c2ccccc2)Oc2cccnc21)Nc1cccc(F)c1 (centres unmarked),-50.2
4,CCN1CCN(Cc2ccc(NC(=O)c3cc(NC(=O)c4cncc(-c5cccs5)c4)cc(OC)c3)cc2C(F)(F)F)CC1.O=C(O)C(F)(F)F,9.85
5,Cc1ccc2oc(=O)cc(CN3CCC(C)CC3)c2c1,10.8
6,Nc1n[nH]c(N)c1N=Nc1ccc(Cl)cc1Cl,19.1
7,CC(C)c1cc(N2CCN(C(=O)c3ccco3)CC2)n2c(nc3ccccc32)c1C#N,-34.1
8,O=C(C1=C[C@@H](c2csc3ccccc23)C[C@@H](OCc2ccc(CO)cc2)O1)N1CCOCC1,-27.5
9,Cc1sc(NC(=O)/C=C/c2ccc3c(c2)OCO3)nc1-c1ccccc1,8.5
10,COc1cc(C(=O)NC(C)c2ccc3ccccc3c2)cc(Cl)c1O (centres unmarked),4.57
11,O=C(COc1ccc(Cl)cc1)Nc1ccc(C(=O)NCc2cccnc2)cc1,-36.8
12,COc1ccccc1NC(=O)c1sc2nc(Cc3ccccc3)cc(C(F)(F)F)c2c1N,-7.85
13,Cc1ccc(NCc2nnc(SCC(=O)N3CCCCC3)n2CC2CCCO2)c(C)c1 (centres unmarked),-5.62
14,COc1cc(CN2CCc3c([nH]c4ccccc34)C2)cc(OC)c1,-55.7
15,Cc1cc2nc(CO)[nH]c2cc1C,14.9
16,CCN1CCN(Cc2oc(CO)cc(=O)c2O)CC1,-4.6
17,CCOc1ccccc1NC(=O)c1sc2nc(C)nc(N3CCOCC3)c2c1C,-14.4
18,O=C(OCc1cccc([N+](=O)[O-])c1)c1ccc[nH]c1=O,17.2
19,COc1cc(/C=N/NC(=O)CNC(=O)c2ccc3c(c2)OCCO3)ccc1O,1.98
20,CC(C)c1ccc(Nc2nnc(SCC(=O)c3nnc(-c4ccccc4)o3)s2)cc1,22.2
21,CN1CCN(C(=S)c2ccc(Br)cc2)CC1,-35.9
22,CCOC(=O)C1CCN(C(=O)c2ccc(OCC)c(OCC)c2)CC1,-79.4
